Measurements from the OligoGym collection.

Target: RIT1
Assay: pooled miR-30 sensor sort-seq; sequence = guide strand
Conditions: shRNA
Further: reference of the scale not given here.

| Sequence | sensor-assay potency score (higher = more potent) |
| --- | --- |
| TAAACTCTGCCTGTCCAGCTGT | 0.108 |
| TATAGTAGCGGTATGCAGCAGA | 0.384 |
| TAGCTGTTTGAGGTCTGACTTG | -0.94 |
| TAAGCTGTTTAAACTCACGAAC | -0.618 |
| TACACCACCAGCACCCAGCATC | -0.912 |
| TTCTTTCCTACGTATCTCCCGT | -0.212 |
| TCGGACTCGATAAATAAGCTGT | -0.314 |
| TTGAGGTCTGACTTGTTTCCCA | -0.117 |

Target: RNASE11
Assay: as above
Conditions: shRNA

| Sequence | sensor-assay potency score (higher = more potent) |
| --- | --- |
| TTGGATTTTTCACTCCTCCAGT | -0.449 |
| TTATCTTCATTGTGCTTTCTGA | -0.608 |
| TCTTTAATTATCTTCATTGTGC | -0.382 |
| TTTAACTAACAGGATCGGGTTC | -0.116 |
| TTTAGTAAGACCCTAGTCCTAA | -0.427 |
| TTCTCTAATGAGGTAACACTAT | -1.05 |
| TAATGAGGTAACACTATGGTAT | -0.534 |
| TTCTGTACAAACTTGCAGCTGG | 0.788 |
| TATTGCATCTCTTCGTCTGTAA | 0.018 |
| TGATGCTTCTGCAAGAACCAGG | -0.377 |
| TTGTGCTTTCTGATGCTTCTGC | 0.534 |
| TTCGTCTGTAAATTCTTCTTTA | -0.406 |

Target: RNF113A
Assay: as above
Conditions: shRNA

| Sequence | sensor-assay potency score (higher = more potent) |
| --- | --- |
| TACTGCTGCCGCTTTCTCCGGG | -0.242 |
| TTTACCACTGTCACGGGTCTTC | -0.541 |
| TAGTTTAGCAATCAATTCTTTC | -0.827 |
| TAGCTCGATGCTTCTCTAGTTT | -0.684 |
| TTCGTCGCTACTGCTGCCGCTT | -0.608 |
| TAGCAATCAATTCTTTCGCTGG | 0.133 |
| ATAGATCTTGTCATCCTCCTTG | 0.536 |
| TTTTCCGGTCGAACCACAGTGC | -0.536 |
| TTCGCTGCTCAAGTCGCCGTAA | -0.391 |
| TTAGCAATCAATTCTTTCGCTG | 0.0148 |
| TAGATCTTGTCATCCTCCTTGC | 0.184 |
| TTTTCCTCTTCCTCTTCGCTGC | -0.23 |

Target: RNF122
Assay: as above
Conditions: shRNA

| Sequence | sensor-assay potency score (higher = more potent) |
| --- | --- |
| ATAATTGTAACTTCTTGGCATC | -0.737 |
| TTGCTGATAAAATAGCAGCAGA | -0.908 |
| TAACTTCTTGGCATCACCTTTA | -0.252 |
| TAGAATCCCAATGTTCTGCGTG | 0.594 |
| TATCCGTATCGCTCACTCTGTG | -0.565 |
| TTTCACCAGACACTTGCGGTGA | -0.949 |
| ATCCGTATCGCTCACTCTGTGC | -0.963 |
| TATATCCGTATCGCTCACTCTG | -0.842 |
